Measurements taken from PubChem BioAssay AID720504 (National Center for Advancing Translational Sciences (NCATS), 2013).
Screen size: about 360,000 compounds; about 10,000 (2.8%) were called active. Another 4% or so got no clear call; they are omitted. Only a selection was taken, and actives are over-represented in it overall. Values without a mark were called inactive. The call rests on the fitted dose curve; in most records, active means well fitted inhibition curve with a large enough effect; inconclusive means small, poorly fitted or top-dose-only effect; inactive means flat fitted curve, though single readings scatter.

Target: Serine/threonine-protein kinase PLK1 (Homo sapiens) (UniProt P53350)
Assay: qHTS for Inhibitors of PLK1-PDB (polo-like kinase 1 - polo-box domain): Primary Screen; further: nearly all actives have a fitted effect of over 65% in size; on max response, negative = inhibition: series mostly up to about 57 µM
Settings: Plk1 PBD binding of FITC phosphopeptide, fluorescence polarization
On the % scale 0 is the no-effect control and ±100 the full control effect; potency means the concentration at half of the fitted maximal effect.

Serine/threonine-protein kinase PLK1 (Homo sapiens), sequence (P53350 whole entry, looked up, the tested form may be a part): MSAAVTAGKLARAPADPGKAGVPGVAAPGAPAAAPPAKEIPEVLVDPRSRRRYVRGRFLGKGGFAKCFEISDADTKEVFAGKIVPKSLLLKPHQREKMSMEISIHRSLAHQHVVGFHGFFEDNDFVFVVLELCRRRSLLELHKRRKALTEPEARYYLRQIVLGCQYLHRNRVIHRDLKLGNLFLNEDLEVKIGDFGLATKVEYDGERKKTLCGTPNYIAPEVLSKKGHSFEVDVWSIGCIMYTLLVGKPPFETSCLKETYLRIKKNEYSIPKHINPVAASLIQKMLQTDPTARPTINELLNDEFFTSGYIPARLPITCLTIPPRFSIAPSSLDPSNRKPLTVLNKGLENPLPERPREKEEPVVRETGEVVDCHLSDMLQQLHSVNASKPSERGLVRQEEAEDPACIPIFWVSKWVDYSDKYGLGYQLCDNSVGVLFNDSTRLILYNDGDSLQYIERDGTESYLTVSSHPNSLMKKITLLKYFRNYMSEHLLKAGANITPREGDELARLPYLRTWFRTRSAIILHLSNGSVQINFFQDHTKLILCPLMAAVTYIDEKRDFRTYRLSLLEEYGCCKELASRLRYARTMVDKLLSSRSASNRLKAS

Compared with `CC(=O)Nc1cccc(-c2ccnc3c2CC(C)(C(=O)NCc2ccco2)O3)c1` (stereo not given), `CC(=O)Nc1cc(-c2ccccc2F)cn2c(-c3cccc(C(F)(F)F)c3)cnc12` is higher in max response, negative = inhibition: -8.18% for the first, -1.88% for the second.

Going from `COc1ccc(N(CC(=O)Nc2cc(OC)ccc2OC)S(=O)(=O)c2c(C)noc2C)cc1` to `CCOC(=O)c1cccc(NC(=O)CN(c2ccc(C)cc2)S(=O)(=O)c2c(C)noc2C)c1`, the max response, negative = inhibition falls from 2.36% to -3.68%.

Going from `Cc1ccc(S(=O)(=O)N2CCN(CC(=O)N/N=C/c3ccc(Br)s3)CC2)cc1` to `CC(C)N(C(=O)CN1CCN(S(=O)(=O)c2ccc(Br)s2)CC1)C(C)C`, the max response, negative = inhibition rises from -1.96% to 1%.

First: CCCCc1c(-c2ccc(Cl)cc2)ncn1CCc1ccccc1OC
Second: CCCCn1nnnc1C(c1cc2ccccc2o1)N(C)Cc1ccc(Cl)c(Cl)c1 (stereo not given)
The max response, negative = inhibition of the first is lower: 5.05% for the first, 5.97% for the second.

First: COc1ccc(-c2ccc(CN3C(CC(C)C)C(=O)N(Cc4cn(CC5CCCCC5)nn4)CCS3(=O)=O)cc2)cn1 (stereo not given)
Second: CC1(C)CN(Cc2cccnc2)C(=O)[C@H]1CC(=O)Nc1ccc(Br)cc1
The max response, negative = inhibition of the first is lower: -1.42% for the first, 2.66% for the second.

Going from `COc1ccc(NC(=O)CN(C)C(=O)c2cc(C)oc2C)cc1` to `O=C(Nc1ccc(F)cc1)Nc1nnc([C@H]2C[C@H](O)[C@@H](CO)O2)s1`, the max response, negative = inhibition rises from 1.78% to 3.58%.

First: Cc1nc(Cl)c(C#N)c2c1CCCC2
Second: COC(=O)c1c(C)c(C)nc(N)c1C#N
The max response, negative = inhibition of the first is lower: -17.7% for the first, -3.28% for the second.

Going from `COC(=O)C[C@H]1C=C[C@H](NC(=O)c2ccc(F)cc2)[C@@H](CO)O1` to `O=C(NCCc1cccc(F)c1)C1CC(O)CN1C(=O)Nc1ccccc1` (stereo not given), the max response, negative = inhibition rises from -25.2% to -1.53%.

Compared with `Cc1noc(C)c1CCC(=O)N1CCCC(CO)(Cc2ccccc2)C1` (stereo not given), `Cc1ccccc1CC1(CO)CCCN(C(=O)c2cc(-c3ccccc3)no2)C1` (stereo not given) is higher in max response, negative = inhibition: -15.4% for the first, -5.7% for the second.

Going from `CCCCN1C(=O)C(CC(=O)NCc2cccs2)CC(C(=O)N2CCOCC2)=C1C` (stereo not given) to `CC(C)(C)C(=O)c1c(N)[nH]c(C(=O)c2ccccc2)c1-c1ccc(F)cc1`, the max response, negative = inhibition falls from 5.78% to 2.51%.

In the case of `CCOc1ccc(N(CC(=O)OC)S(=O)(=O)c2c(C)noc2C)cc1`, the Potency is reported as 26.7 µM (active).
`Cc1cccc(NC(=O)CN2CCCN(S(=O)(=O)c3ccc(Br)s3)CC2)c1` was tested, and the Potency was 21.2 µM (active).
In the case of `CNC(=O)Nc1cc(C(C)(C)C)no1`, the Potency is reported as 10.6 µM (active).
With `COCc1c(N)c(C)nc(Cl)c1C#N` the Potency was 18.9 µM (active).
With `COC(=O)CCC(=O)N1CCCC(CO)(Cc2ccccc2)C1` (stereo not given) the Potency was 21.2 µM (active).
